Results as given in PubChem BioAssay (EPA / NIEHS).
Records with an inconclusive call do not appear. Calls of active or inactive are those of the source. The calls were made as follows, unless noted: active = hit-call score of the fitted dose curve at least 0.9, where 1 is the maximum; inactive = score below 0.9.

Test system: not listed separately
Experiment: CCTE_Harrill_HTTr_CellCount_MCF7: CCTE's Cell Proliferation Assessment for the High-Throughput Transcriptomics (HTTr) Platform, Harrill Lab (AID 2284012; active = hit-call score of the fitted dose curve at least 0.9, where 1 is the maximum;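 also: cells exposed to compound for six hours; intended direction is loss of nuclei count meaning fewer cells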)
Details: not given
Summary of the method: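 Cell count served as viability reporter: loss of Hoechst-stained nuclei, counted by high content imaging, marks decreased growth or survival. Exposure was 6 h in MCF-7 cells across eight concentrations, with DMSO as baseline.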

Compound	outcome
Clc1cccc(Cl)c1NC1=NCCN1	inactive
CC(=O)NCCCS(=O)(=O)O	inactive
C1=CCC(c2ccccc2)CC1 (stereo unspecified)	inactive
CN(C)CCOC(=O)COc1ccc(Cl)cc1	inactive
CCCCC(=O)O[C@]1(C(=O)CO)[C@@H](C)C[C@H]2[C@@H]3CCC4=CC(=O)C=C[C@]4(C)[C@@]3(F)[C@@H](O)C[C@@]21C	inactive
CCOC(=O)n1ccn(C)c1=S	inactive
CC1(C)[C@@H](O[C@H]2O[C@H](C(=O)O)[C@@H](O)[C@H](O)[C@H]2O[C@@H]2O[C@H](C(=O)O)[C@@H](O)[C@H](O)[C@H]2O)CC[C@]2(C)[C@H]3C(=O)C=C4[C@@H]5C[C@@](C)(C(=O)O)CC[C@]5(C)CC[C@@]4(C)[C@]3(C)CC[C@@H]12	inactive

Test system: Brachyury (BRA) Protein Expression, Deisenroth Lab, TBXT (gene 6862)
Experiment: CCTE_Deisenroth_DEVTOX-GLR_legacy_Bra: (Legacy) CCTE's DevTox GLR-Endo Assay Evaluation of Brachyury (BRA) Protein Expression, Deisenroth Lab (AID 2284329)
Details: not given
Summary of the method: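 High-content imaging of fixed RUES2-GLR cells after a 48-hour differentiation with two compound exposures yields percent cells whose Bra signal exceeds pluripotent control median by 5x BMAD; values are baseline-corrected to DMSO.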

Compound	AC50
COc1cc2c(Nc3ccc(Br)cc3F)ncnc2cc1OCC1CCN(C)CC1	8.49 µM (active)
Cc1nc(Nc2ncc(C(=O)Nc3c(C)cccc3Cl)s2)cc(N2CCN(CCO)CC2)n1	3.19 µM (active)
O=C1Cc2cc(CCN3CCN(c4nsc5ccccc45)CC3)c(Cl)cc2N1	3.94 µM (active)
CNC(=O)c1cc(Oc2ccc(NC(=O)Nc3ccc(Cl)c(C(F)(F)F)c3)cc2)ccn1	0.815 µM (active)

Test system: not listed separately
Experiment: CCTE_Deisenroth_DEVTOX-GLR_legacy_CellCount: (Legacy) Viability Assessment in CCTE's DevTox GLR-Endo Assay, Deisenroth Lab (AID 2284331)
Details: actives raise or lower the signal
Summary of the method: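 Viability is taken from imaged nuclei counts in fixed RUES2-GLR cultures after 48 h of differentiation under two 24 h-spaced chemical exposures, 10 concentrations from 1 nM to 200 uM, gain or loss versus DMSO baseline.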

Compound	AC50
COc1cc2c(Nc3ccc(Br)cc3F)ncnc2cc1OCC1CCN(C)CC1	4.51 µM (active)
Cc1nc(Nc2ncc(C(=O)Nc3c(C)cccc3Cl)s2)cc(N2CCN(CCO)CC2)n1	0.0582 µM (active)
O=C1Cc2cc(CCN3CCN(c4nsc5ccccc45)CC3)c(Cl)cc2N1	3.31 µM (active)
CNC(=O)c1cc(Oc2ccc(NC(=O)Nc3ccc(Cl)c(C(F)(F)F)c3)cc2)ccn1	1.11 µM (active)
Cc1nc2sccn2c(=O)c1CCN1CCC(=C(c2ccc(F)cc2)c2ccc(F)cc2)CC1	9.28 µM (active)

Test system: SRY-box transcription factor 2 (SOX2) Protein Expression, Deisenroth Lab, SOX2 (gene 6657)
Experiment: CCTE_Deisenroth_DEVTOX-GLR_legacy_Sox2: (Legacy) CCTE's DevTox GLR-Endo Assay Evaluation of SRY-box transcription factor 2 (SOX2) Protein Expression, Deisenroth Lab (AID 2284346)
Details: not given
Summary of the method: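 Two exposures, 24 h apart, during 48 h defined-media differentiation of seeded RUES2-GLR cells; nuclei-stained cells imaged. Sox2 positivity called at 5x BMAD above endoderm control median, DMSO median subtracted.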

Compound	AC50
COc1cc2c(Nc3ccc(Br)cc3F)ncnc2cc1OCC1CCN(C)CC1	7.85 µM (active)
Cc1nc(Nc2ncc(C(=O)Nc3c(C)cccc3Cl)s2)cc(N2CCN(CCO)CC2)n1	151 µM (active)
O=C1Cc2cc(CCN3CCN(c4nsc5ccccc45)CC3)c(Cl)cc2N1	4.3 µM (active)
CNC(=O)c1cc(Oc2ccc(NC(=O)Nc3ccc(Cl)c(C(F)(F)F)c3)cc2)ccn1	1.5 µM (active)
Cc1nc2sccn2c(=O)c1CCN1CCC(=C(c2ccc(F)cc2)c2ccc(F)cc2)CC1	8.41 µM (active)
